# In paper PMC7862700, “An all-to-all approach to the identification of sequence-specific readers for epigenetic DNA modifications on cytosine”:
# Key:
# Assay in all cases: DAPPL (digital affinity profiling via proximity ligation, sequencing); 10 mM Tris-HCl pH 7.5, 50 mM NaCl, 1 mM DTT, 4% glycerol, room temperature, 30 min; GST-TFs on glutathione beads, 16-mer random dsDNA library, 0.1% formaldehyde crosslink after washing; high values mean tight binding
# FEV = target: T1, FEV (Homo sapiens, UniProt Q99581 1-238); conditions: protein: recombinant; tags: N-terminal GST; dsDNA, one strand shown
# T1 sequence: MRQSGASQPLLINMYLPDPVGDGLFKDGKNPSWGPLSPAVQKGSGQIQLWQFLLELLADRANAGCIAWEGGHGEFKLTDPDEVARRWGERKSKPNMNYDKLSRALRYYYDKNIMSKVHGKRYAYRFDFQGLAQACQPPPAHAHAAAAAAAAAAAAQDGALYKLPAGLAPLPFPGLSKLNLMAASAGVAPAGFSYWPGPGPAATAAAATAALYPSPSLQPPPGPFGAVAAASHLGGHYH
# Summary of the method: (§1)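 Pools of DNA-barcoded human transcription factors, expressed in yeast as GST fusions on glutathione beads and combined with a tag-only sample, were incubated with 200 nmole of a 16-mer random double-stranded DNA library. Incubation took 30 min at room temperature in Tris/NaCl/DTT/glycerol buffer and was followed by washing, 0.1% formaldehyde crosslinking, proximity ligation (BsaI/T4 ligase, 1 h, 37 °C), PCR amplification and sequencing on an Illumina NextSeq500. Binding signal is the ratio of a hexamer's read frequency for a factor to its frequency for the tag-only sample.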
# ETV5 = ETV5 (Homo sapiens, UniProt P41161 1-510); conditions: protein: recombinant; tags: N-terminal GST; dsDNA, one strand shown
# Summary of the method: as §1
# HSF1 = HSF1 (Homo sapiens, UniProt Q00613 1-529); conditions: protein: recombinant; tags: N-terminal GST; chain copies: 3; dsDNA, one strand shown
# Summary of the method: as §1
# SPIC = target: T2, SPIC (Homo sapiens, UniProt Q8N5J4 1-248); conditions: protein: recombinant; tags: N-terminal GST; dsDNA, one strand shown
# T2 sequence: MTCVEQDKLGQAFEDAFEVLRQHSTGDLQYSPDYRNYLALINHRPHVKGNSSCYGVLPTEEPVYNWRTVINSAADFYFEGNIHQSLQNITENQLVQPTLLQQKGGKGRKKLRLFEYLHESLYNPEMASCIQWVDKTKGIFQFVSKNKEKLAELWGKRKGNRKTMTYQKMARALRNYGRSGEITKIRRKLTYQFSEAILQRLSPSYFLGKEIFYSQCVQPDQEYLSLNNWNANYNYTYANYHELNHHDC
# Summary of the method: as §1
# ELF4 = ELF4 (Homo sapiens, UniProt Q99607 1-663); conditions: protein: recombinant; tags: N-terminal GST; dsDNA, one strand shown
# Summary of the method: as §1
# ELK4 = target: T3, ELK4 (Homo sapiens, UniProt P28324-2 1-405); conditions: protein: recombinant; tags: N-terminal GST; dsDNA, one strand shown
# T3 sequence: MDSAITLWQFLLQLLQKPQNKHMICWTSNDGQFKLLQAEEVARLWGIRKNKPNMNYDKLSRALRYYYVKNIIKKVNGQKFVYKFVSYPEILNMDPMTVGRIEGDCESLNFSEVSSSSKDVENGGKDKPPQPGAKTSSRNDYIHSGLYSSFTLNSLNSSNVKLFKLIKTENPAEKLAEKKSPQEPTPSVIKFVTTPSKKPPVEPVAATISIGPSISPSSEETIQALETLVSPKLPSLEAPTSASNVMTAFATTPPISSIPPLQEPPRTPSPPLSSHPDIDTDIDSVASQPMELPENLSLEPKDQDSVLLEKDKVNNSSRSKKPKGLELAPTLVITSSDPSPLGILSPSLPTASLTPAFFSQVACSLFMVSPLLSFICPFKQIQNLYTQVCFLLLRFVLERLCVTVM
# Summary of the method: as §1
# ETV2 = target: T4, ETV2 (Homo sapiens, UniProt O00321 1-342); conditions: protein: recombinant; tags: N-terminal GST; dsDNA, one strand shown
# T4 sequence: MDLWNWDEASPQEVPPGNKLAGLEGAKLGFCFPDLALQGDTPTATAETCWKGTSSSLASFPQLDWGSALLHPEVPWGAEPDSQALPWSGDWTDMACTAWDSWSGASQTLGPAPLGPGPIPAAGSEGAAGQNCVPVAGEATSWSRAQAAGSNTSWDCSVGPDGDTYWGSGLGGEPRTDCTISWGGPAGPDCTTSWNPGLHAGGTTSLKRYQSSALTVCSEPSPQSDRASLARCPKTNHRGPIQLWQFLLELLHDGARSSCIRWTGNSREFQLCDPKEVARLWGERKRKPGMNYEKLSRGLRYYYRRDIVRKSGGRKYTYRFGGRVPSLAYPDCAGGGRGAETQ
# Summary of the method: as §1
# ELF3 = target: T5, ELF3 (Homo sapiens, UniProt P78545 1-371); conditions: protein: recombinant; tags: N-terminal GST; dsDNA, one strand shown
# T5 sequence: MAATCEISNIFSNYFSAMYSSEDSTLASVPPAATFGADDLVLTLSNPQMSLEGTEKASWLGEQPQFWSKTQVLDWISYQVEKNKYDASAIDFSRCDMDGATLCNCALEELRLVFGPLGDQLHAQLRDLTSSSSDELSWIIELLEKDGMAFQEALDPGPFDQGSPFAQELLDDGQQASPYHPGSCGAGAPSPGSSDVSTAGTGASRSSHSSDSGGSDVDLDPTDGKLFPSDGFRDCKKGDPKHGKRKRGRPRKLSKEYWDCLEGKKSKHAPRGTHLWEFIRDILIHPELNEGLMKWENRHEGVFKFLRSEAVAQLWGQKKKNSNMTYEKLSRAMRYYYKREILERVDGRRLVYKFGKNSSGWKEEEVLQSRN
# Summary of the method: as §1
# CRX = CRX (Homo sapiens, UniProt O43186 1-299); conditions: protein: recombinant; tags: N-terminal GST; dsDNA, one strand shown
# Summary of the method: as §1
# ETV1 = ETV1 (Homo sapiens, UniProt P50549 1-477); conditions: protein: recombinant; tags: N-terminal GST; dsDNA, one strand shown
# Summary of the method: as §1
# ERF = target: T6, ERF (Homo sapiens, UniProt P50548 1-548); conditions: protein: recombinant; tags: N-terminal GST; dsDNA, one strand shown
# T6 sequence: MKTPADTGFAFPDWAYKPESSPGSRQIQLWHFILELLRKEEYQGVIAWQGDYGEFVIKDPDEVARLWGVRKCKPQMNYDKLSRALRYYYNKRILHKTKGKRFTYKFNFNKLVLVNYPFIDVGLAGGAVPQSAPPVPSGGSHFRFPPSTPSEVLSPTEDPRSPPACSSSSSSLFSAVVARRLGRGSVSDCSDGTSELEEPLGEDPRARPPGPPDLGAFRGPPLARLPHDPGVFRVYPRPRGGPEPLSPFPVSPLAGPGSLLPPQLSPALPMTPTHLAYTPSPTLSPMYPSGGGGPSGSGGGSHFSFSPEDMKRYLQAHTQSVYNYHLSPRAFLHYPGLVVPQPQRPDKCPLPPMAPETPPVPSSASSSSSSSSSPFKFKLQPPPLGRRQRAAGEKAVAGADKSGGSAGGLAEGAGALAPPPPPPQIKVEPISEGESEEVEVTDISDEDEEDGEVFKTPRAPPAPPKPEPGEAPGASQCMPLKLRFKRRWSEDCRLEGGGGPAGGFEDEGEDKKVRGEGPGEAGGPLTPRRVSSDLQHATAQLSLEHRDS
# Summary of the method: as §1
# ETV3L = target: T7, ETV3L (Homo sapiens, UniProt Q6ZN32 1-361); conditions: protein: recombinant; tags: N-terminal GST; dsDNA, one strand shown
# T7 sequence: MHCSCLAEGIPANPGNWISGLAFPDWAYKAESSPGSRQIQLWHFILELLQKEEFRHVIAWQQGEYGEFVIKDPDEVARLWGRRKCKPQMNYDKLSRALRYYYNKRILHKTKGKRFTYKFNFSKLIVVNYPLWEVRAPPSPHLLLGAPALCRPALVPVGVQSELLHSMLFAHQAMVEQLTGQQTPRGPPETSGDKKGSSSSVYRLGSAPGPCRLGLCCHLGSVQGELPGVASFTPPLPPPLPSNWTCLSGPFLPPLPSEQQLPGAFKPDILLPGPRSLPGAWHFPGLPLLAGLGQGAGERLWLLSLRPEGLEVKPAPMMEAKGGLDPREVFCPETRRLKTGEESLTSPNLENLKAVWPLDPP
# Summary of the method: as §1
# ETS2 = target: T8, ETS2 (Homo sapiens, UniProt P15036 1-469); conditions: protein: recombinant; tags: N-terminal GST; dsDNA, one strand shown
# T8 sequence: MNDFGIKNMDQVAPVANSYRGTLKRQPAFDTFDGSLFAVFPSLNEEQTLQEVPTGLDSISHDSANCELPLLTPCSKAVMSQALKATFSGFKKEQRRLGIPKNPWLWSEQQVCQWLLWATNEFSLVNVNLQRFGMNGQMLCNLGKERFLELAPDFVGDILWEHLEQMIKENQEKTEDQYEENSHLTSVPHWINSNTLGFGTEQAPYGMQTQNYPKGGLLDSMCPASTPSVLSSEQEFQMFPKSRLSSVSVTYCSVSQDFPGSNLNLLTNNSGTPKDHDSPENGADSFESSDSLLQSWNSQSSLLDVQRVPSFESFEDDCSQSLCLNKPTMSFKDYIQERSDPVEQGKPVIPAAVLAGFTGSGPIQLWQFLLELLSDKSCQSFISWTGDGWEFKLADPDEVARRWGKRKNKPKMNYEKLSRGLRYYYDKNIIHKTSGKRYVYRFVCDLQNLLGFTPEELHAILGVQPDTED
# Summary of the method: as §1
# SPDEF = target: T9, SPDEF (Homo sapiens, UniProt O95238 1-335); conditions: protein: recombinant; tags: N-terminal GST; dsDNA, one strand shown
# T9 sequence: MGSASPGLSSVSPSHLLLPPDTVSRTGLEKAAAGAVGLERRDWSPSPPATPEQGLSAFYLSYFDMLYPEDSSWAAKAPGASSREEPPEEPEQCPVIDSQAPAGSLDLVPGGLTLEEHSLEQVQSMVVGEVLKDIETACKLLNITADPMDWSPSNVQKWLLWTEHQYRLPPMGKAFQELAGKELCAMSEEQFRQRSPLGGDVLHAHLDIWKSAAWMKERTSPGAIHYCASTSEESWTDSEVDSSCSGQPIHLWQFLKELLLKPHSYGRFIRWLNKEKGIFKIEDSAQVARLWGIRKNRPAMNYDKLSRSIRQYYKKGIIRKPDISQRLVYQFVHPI
# Summary of the method: as §1
# ETV7 = target: T10, ETV7 (Homo sapiens, UniProt Q9Y603 1-341); conditions: protein: recombinant; tags: N-terminal GST; dsDNA, one strand shown
# T10 sequence: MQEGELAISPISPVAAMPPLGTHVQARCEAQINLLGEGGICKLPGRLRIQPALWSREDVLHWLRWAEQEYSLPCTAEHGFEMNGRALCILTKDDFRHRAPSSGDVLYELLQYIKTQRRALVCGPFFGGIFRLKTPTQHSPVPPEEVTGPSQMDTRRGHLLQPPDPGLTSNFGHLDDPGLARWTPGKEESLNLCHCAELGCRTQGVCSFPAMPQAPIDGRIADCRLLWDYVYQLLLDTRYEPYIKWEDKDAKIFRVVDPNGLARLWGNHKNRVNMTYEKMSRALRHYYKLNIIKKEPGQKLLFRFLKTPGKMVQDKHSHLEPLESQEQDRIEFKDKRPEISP
# Summary of the method: as §1
# ETV6 = ETV6 (Homo sapiens, UniProt P41212 1-452); conditions: protein: recombinant; tags: N-terminal GST; dsDNA, one strand shown
# Summary of the method: as §1
# Sequence of HSF1 (Q00613 whole entry): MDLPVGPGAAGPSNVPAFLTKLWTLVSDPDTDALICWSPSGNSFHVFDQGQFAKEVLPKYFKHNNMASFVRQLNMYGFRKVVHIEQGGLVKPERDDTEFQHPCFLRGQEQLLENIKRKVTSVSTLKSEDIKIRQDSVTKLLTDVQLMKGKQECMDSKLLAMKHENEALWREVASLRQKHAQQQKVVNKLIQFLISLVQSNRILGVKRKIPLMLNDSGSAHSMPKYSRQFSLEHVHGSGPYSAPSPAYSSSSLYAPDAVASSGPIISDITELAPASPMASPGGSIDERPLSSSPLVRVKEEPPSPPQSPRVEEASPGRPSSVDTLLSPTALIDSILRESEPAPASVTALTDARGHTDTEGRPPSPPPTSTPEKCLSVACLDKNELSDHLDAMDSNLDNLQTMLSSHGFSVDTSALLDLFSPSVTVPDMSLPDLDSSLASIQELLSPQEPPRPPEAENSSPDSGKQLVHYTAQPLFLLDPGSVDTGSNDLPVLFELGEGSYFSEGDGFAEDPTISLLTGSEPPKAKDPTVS
# Sequence of ETV1 (P50549 whole entry): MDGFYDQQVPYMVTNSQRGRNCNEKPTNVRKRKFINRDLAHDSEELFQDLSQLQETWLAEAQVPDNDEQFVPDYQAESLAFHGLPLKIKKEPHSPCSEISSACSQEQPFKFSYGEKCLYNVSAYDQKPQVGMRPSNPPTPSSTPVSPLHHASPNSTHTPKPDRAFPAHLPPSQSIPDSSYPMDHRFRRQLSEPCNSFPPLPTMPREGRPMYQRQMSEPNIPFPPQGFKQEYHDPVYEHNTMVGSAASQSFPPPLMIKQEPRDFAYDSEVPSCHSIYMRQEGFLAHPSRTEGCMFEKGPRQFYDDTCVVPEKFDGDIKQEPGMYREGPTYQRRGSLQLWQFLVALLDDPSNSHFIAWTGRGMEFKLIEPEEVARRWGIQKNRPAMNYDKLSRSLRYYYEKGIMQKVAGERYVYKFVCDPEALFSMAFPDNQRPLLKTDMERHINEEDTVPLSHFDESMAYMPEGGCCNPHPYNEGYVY
# Sequence of ETV5 (P41161 whole entry): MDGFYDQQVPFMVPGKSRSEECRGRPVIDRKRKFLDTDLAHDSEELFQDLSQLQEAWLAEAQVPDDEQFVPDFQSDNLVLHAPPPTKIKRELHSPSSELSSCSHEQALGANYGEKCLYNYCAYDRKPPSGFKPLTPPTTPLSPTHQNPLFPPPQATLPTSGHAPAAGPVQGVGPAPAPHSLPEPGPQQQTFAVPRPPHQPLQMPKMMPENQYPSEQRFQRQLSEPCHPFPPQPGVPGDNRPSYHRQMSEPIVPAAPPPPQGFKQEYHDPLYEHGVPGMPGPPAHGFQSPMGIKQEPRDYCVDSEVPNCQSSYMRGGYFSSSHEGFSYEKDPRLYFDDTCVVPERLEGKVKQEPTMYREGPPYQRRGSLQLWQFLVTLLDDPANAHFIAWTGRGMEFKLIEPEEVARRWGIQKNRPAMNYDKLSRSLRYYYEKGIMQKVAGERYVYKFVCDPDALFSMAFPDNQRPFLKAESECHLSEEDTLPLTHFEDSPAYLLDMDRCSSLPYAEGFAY
# Sequence of ETV6 (P41212 whole entry): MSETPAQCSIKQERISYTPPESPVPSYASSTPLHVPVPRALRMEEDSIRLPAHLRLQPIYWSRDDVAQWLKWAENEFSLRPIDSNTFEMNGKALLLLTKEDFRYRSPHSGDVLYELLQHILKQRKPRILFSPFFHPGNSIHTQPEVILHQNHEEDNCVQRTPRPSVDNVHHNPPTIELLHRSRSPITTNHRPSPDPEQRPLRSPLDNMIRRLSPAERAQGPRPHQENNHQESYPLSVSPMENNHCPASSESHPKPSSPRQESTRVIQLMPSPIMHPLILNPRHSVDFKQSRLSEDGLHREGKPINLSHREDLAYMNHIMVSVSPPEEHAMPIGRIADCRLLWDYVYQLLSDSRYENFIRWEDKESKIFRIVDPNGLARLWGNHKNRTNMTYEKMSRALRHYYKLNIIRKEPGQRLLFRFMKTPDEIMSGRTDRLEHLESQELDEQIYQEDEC
# Sequence of CRX (O43186 whole entry): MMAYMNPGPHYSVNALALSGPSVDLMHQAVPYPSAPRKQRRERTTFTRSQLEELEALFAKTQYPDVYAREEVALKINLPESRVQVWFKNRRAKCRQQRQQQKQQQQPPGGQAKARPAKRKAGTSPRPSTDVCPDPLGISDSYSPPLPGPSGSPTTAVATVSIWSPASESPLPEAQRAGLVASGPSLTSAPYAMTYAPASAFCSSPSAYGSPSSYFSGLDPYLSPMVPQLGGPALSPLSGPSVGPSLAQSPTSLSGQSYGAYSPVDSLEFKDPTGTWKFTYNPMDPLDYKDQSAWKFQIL
# Sequence of ELF4 (Q99607 whole entry): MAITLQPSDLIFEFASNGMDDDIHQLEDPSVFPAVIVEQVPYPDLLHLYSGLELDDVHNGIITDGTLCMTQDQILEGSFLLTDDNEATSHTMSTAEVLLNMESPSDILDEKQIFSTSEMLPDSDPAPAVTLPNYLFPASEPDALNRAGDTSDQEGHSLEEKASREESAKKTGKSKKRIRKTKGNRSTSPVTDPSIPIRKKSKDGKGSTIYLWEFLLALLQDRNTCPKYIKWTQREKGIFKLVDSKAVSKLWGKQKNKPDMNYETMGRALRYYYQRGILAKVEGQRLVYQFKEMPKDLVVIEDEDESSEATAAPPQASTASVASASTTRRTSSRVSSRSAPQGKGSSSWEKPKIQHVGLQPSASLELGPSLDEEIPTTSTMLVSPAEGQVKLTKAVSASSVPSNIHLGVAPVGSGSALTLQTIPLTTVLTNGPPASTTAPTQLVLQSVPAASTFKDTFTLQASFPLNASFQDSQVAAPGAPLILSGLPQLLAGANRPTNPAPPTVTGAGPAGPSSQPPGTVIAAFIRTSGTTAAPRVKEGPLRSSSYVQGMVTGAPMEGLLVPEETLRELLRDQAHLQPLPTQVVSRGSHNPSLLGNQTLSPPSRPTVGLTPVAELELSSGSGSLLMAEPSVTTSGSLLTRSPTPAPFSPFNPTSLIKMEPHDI
sequence,measurement,setting,value
CGAAAA,binding signal,FEV,"1.04 fold enrichment (6-mer frequency, TF over GST control)"
same,binding signal,ETV5,"1.13 fold enrichment (6-mer frequency, TF over GST control)"
same,binding signal,HSF1,"1.85 fold enrichment (6-mer frequency, TF over GST control)"
same,binding signal,SPIC,"1.07 fold enrichment (6-mer frequency, TF over GST control)"
same,binding signal,ELF4,"1.11 fold enrichment (6-mer frequency, TF over GST control)"
same,binding signal,ELK4,"1.12 fold enrichment (6-mer frequency, TF over GST control)"
same,binding signal,ETV2,"1.04 fold enrichment (6-mer frequency, TF over GST control)"
same,binding signal,ELF3,"1.01 fold enrichment (6-mer frequency, TF over GST control)"
same,binding signal,CRX,"1.12 fold enrichment (6-mer frequency, TF over GST control)"
same,binding signal,ETV1,"1.06 fold enrichment (6-mer frequency, TF over GST control)"
same,binding signal,ERF,"1.17 fold enrichment (6-mer frequency, TF over GST control)"
same,binding signal,ETV3L,"1.09 fold enrichment (6-mer frequency, TF over GST control)"
same,binding signal,ETS2,"1.08 fold enrichment (6-mer frequency, TF over GST control)"
same,binding signal,SPDEF,"1.02 fold enrichment (6-mer frequency, TF over GST control)"
same,binding signal,ETV7,"1.17 fold enrichment (6-mer frequency, TF over GST control)"
same,binding signal,ETV6,"1.08 fold enrichment (6-mer frequency, TF over GST control)"
